D1 agonist – activates the human D1 dopamine receptor; AID 504660; activation, % at 2 µM; HEK293 T-REx D1 cells, calcium flux, agonist mode; 360,000 tested, 1% active; in the data active = activation above about 30%
Target sequence (P21728 whole entry, looked up): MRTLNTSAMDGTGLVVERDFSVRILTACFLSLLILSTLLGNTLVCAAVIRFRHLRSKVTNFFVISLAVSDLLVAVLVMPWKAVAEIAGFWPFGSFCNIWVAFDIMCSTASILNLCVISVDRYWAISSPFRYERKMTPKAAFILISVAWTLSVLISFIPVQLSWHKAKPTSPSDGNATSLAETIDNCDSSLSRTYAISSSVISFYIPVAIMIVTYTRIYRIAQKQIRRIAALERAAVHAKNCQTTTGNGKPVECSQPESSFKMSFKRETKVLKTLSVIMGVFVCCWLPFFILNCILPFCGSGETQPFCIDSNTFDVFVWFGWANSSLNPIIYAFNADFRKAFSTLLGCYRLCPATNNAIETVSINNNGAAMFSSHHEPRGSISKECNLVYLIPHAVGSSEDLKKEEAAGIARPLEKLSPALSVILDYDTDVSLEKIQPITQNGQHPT
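Agonism was scored from calcium flux recorded over 180 s (1 read/s) after pintool compound addition, following a 10-cycle baseline. Cells were inducible force-coupled HEK293 TREx D1, plated overnight at 30 C and loaded with no-wash calcium dye.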
TRPV1 ag – human TRPV1 agonism; 320,000 tested, 0.19% active; AID 540275; activation, % at 8.33 µM; TRPV1-expressing cells, Fluo-8 calcium influx, agonist mode; Q8NER1; in the data active = activation above about 80%; inconclusive = between about 30% and that limit
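Fluo-8 calcium influx in TRPV1-expressing cells, kinetic read (ex 480/em 520 nm). Compound added and read 3 min for agonist activity, followed by capsaicin at EC20 final and 2 min further read for enhancement.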
D1 antagonist – antagonists of human D1 dopamine receptor; HEK293 TREx D1 cells, calcium flux, dopamine EC80; hits give low values; activity change, negative = inhibition, % at 10 µM; 360,000 tested, 3.2% active; in the data active = activity change below about -30%
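Kinetic fluorescence of a calcium dye serves as the read-out. D1-expressing Hek293 Trex cells, induced overnight at 30 C, are exposed to compound for 180 s before an EC80 dopamine addition, then read 180 s further.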
TRPV1 PAM – enhances activation of the human vanilloid receptor TRPV1 | 320,000 tested, 0.02% active | Q8NER1 | potentiation, % at 8.33 µM | TRPV1-expressing cells, Fluo-8 calcium influx, capsaicin EC20 potentiation; in the data active = potentiation above about 80%; inconclusive = between about 30% and that limit
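TRPV1-expressing cells were cultured overnight at 35.5C and loaded with Fluo-8 calcium dye for 40 to 90 min at room temperature. After a 10 s baseline, compound was added and calcium influx was read kinetically for 3 min (ex 480/em 520 nm).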
D1 potentiator – human D1 dopamine receptor positive modulation | HEK293 TREx D1 cells, calcium flux, dopamine EC20 potentiation | potentiation, % at 10 µM | 360,000 tested, 0.036% active; in the data active = potentiation above about 30%
Large screens that a line does not name were inactive. Sampled rows, rich in hits. Any-hit rate of the full collection: about 4.2%.

O=C(NCCCn1ccnc1)C(=O)NCC1OCCCN1S(=O)(=O)c1ccc(Cl)cc1 (stereo not given)	D1 antagonist -51
CCOc1ccc(CNC(=O)C2CCCN(S(=O)(=O)N(C)c3ccc(F)cc3)C2)cc1OC (stereo not given)	D1 agonist 34 (no result: TRPV1 ag, TRPV1 PAM)
Cc1ccc(CN2CCCn3nc(C(=O)NCCc4ccc(Cl)cc4)cc3C2=O)cc1	none (no result: TRPV1 ag, TRPV1 PAM)
Cc1noc(C)c1S(=O)(=O)N(CC(=O)Nc1ccc(F)cc1F)c1ccc(C(C)C)cc1	none (no result: TRPV1 ag, TRPV1 PAM)
Cc1[nH]c(C(=O)O)c(C)c1C(=O)OC(C)C	D1 antagonist -53
Cc1ccc(N2CCCn3c2nc2c3c(=O)n(CC(=O)OCc3ccccc3)c(=O)n2C)cc1C	D1 antagonist -46
O=C(Nc1nc(-c2cc(F)ccc2F)cs1)c1cccc(N2C(=O)CCC2=O)c1	D1 antagonist -32
CC(=O)N1CC(C)Sc2ccc(S(=O)(=O)NCCc3ccccc3)cc21 (stereo not given)	TRPV1 ag inconclusive
BrC(=C\c1ccccc1)/C=N/N1CCN(c2ccccn2)CC1	D1 antagonist -32
COc1ccc(N(C(=O)c2ccco2)S(=O)(=O)c2ccc(F)cc2)cc1	D1 antagonist -58
Cc1ccc2nc3sc(C(=O)Nc4ccc(N5CCOCC5)cc4)c(N)c3cc2c1	D1 agonist 39
Cc1ccc(-c2cc(C(=O)NCCc3ccccc3)c3ccccc3n2)cc1C	D1 antagonist -31 (no result: TRPV1 ag, TRPV1 PAM)
CCOc1ccc(C(=O)/C=C/c2ccc(SC)cc2)cc1	D1 antagonist -30
O=C(c1cc(F)ccc1F)C1CCCN(C(=O)CSc2ccccn2)C1 (stereo not given)	D1 antagonist -40
CCCCN(CC(=O)NC1CCCC1)C(=O)C(=O)Nc1ccc2c(c1)OCCO2	D1 antagonist -36.2
CC1CCN(S(=O)(=O)c2ccc3c(c2)N(CC(=O)NC(C)C)C(=O)CS3)CC1	none (no result: TRPV1 ag, TRPV1 PAM)
CCOc1ccc(NC(=O)c2[nH]c(C)c(C(C)=O)c2C)cc1	none
O=[N+]([O-])c1ccccc1/C=C/CN1CCCCC1	none
CCCCn1c(N)c(N(CC(C)C)C(=O)Cn2c(=O)oc3ccccc32)c(=O)[nH]c1=O	D1 antagonist -44
O=C(CN1CCC(n2nnc3cc(F)ccc32)CC1)Nc1ccccc1N1CCOCC1	D1 antagonist -70.7
Cc1ccc(S(=O)(=O)Nc2nc(-c3ccccc3)cs2)cc1	none
Cc1ccsc1CCN1C(=O)N(c2ccccc2)C(=O)C1CC(=O)Nc1ccc(Cl)cc1 (stereo not given)	D1 antagonist -36 (no result: TRPV1 ag, TRPV1 PAM)
COC(=O)c1ccccc1CSc1nsc(/C=C/N(C)C)c1C#N	none
Cc1cccc(-c2noc(-c3ccc(N4CCN(C)CC4)c([N+](=O)[O-])c3)n2)c1	none (no result: TRPV1 ag, TRPV1 PAM)
CCOc1ccccc1CNC(=O)Cn1cc2c(n1)-c1c(oc(C(=O)N3CCCC3)c1C)CC2	none (no result: TRPV1 ag, TRPV1 PAM)
CNC(=S)N1N=C(c2ccc(C)cc2)CC1c1ccc(OC)cc1 (stereo not given)	D1 antagonist -40
OC(CNCc1ccccc1)Cn1ccc2ccccc21 (stereo not given)	none
O=C(O)c1cc(-c2ccccc2)nn1Cc1ccccc1	none (no result: TRPV1 ag, TRPV1 PAM)
COc1ccc(CN2CCN(C(=O)c3cccnc3)CC2)cc1Br	D1 antagonist -34
O=C(c1ccco1)N1CCN(S(=O)(=O)c2ccc3c(c2)CCN3C(=O)C2CC2)CC1	D1 antagonist -46.6
CCOc1ccc(-c2nnc(SCC(=O)Nc3cccc(Cl)c3C)o2)cc1	D1 antagonist -35 (no result: TRPV1 ag, TRPV1 PAM)
CC(C)(C)c1cc(C(=O)NNC(=O)c2ccc(Cl)cc2)no1	TRPV1 ag 81.7
COc1ccc(OC)c(CCNC(=O)Cn2nc(C)n3c(cc4sccc43)c2=O)c1	none (no result: TRPV1 ag, TRPV1 PAM)
OCCCc1nc2n(n1)C(c1ccccc1)C=C(c1ccc(F)cc1)N2 (stereo not given)	none
Cc1ccc(C)n1NC(=O)c1ccccc1Cl	none
COc1ccc(S(=O)(=O)N(CC(=O)NCCSCc2ccccc2)c2ccc(C)cc2)cc1	D1 agonist 32 (no result: TRPV1 ag, TRPV1 PAM)
O=C1NC(=O)/C(=C/c2ccc(OS(=O)(=O)c3ccc(F)cc3F)cc2)N1	D1 antagonist -31
CCSc1nnc(N2C(=O)C(O)=C(C(=O)c3ccco3)C2c2cccc(OC)c2)s1 (stereo not given)	D1 agonist 76.9
CCOC(=O)c1ccc(-n2c(N)c(C(=O)OC)c3nc4ccccc4nc32)cc1	none (no result: TRPV1 ag, TRPV1 PAM)
CCn1c(SCC(=O)NCc2cccs2)nnc1-c1cccs1	D1 antagonist -39
O=C(CCCCCCN1C(=O)c2ccccc2C1=O)N1CCC(c2ccccc2)C1 (stereo not given)	D1 antagonist -44.4
Cc1ccc(C(OCC(O)CN2CCCCC2)c2ccccc2)cc1 (stereo not given)	none
Cc1c(C)c2cc3c(c(C)c2oc1=O)OCN(CCc1ccc(F)cc1)C3	none (no result: TRPV1 ag, TRPV1 PAM)
COc1ccc([C@]23Cc4cc(C#N)ccc4C(O2)C2=C(CC4(CCCCC4)OC2=O)O3)cc1	none
Cc1ccc(S(=O)(=O)N(C)c2ccc(C(=O)NCCc3ccccc3)cc2)cc1	none
COc1ccc(Cn2ccc3nc(C)c(C(=O)N4CCN(c5cc(C)ccc5C)CC4)cc3c2=O)cc1	none (no result: TRPV1 ag, TRPV1 PAM)
CC(=O)c1cccc(Nc2cc(C)nc3ccccc23)c1	none
O=C(c1ccc(-c2ccccc2)cc1)N1CCN(Cc2ccccn2)CC1	D1 antagonist -31
Cc1cc(NC(=O)CSc2nnc(-c3ccccc3)c(-c3ccccc3)n2)no1	D1 antagonist -78
Cc1cc([N+](=O)[O-])cc(C)c1OCC(=O)N/N=C/c1ccc(OC(=O)c2ccccc2Br)cc1	D1 antagonist -32.9
COc1cccc(-n2c(=O)c3c(C)c(C(=O)N(C)C)sc3n(CC(=O)Nc3ccc(C)cc3Cl)c2=O)c1	none (no result: TRPV1 ag, TRPV1 PAM)
O=C(O)Cc1ccc(NC(=O)Nc2cccc(Cl)c2)cc1	D1 antagonist -51
CCCn1c(CN2CCN(c3ccc(OC)cc3)CC2)nc2c1c(=O)[nH]c(=O)n2C	none (no result: TRPV1 ag, TRPV1 PAM)
c1ccc(CN2CCC3(CCCc4ccccc43)CC2)cc1	D1 antagonist -49
CCn1c(C)cc(/C=C2\SC(=O)N(CC(=O)Nc3ccc(C)c(C)c3)C2=O)c1C	D1 antagonist -38.1
CCc1ccc2c(c1)c(=O)c(S(=O)(=O)c1ccccc1)cn2CC(=O)Nc1ccc(OC)cc1	none (no result: TRPV1 ag, TRPV1 PAM)
CC1CC(=O)Nc2ccccc2S1(=O)=O (stereo not given)	D1 antagonist -32
COC1=C(OC)C(=O)C(CCCCCCCCCCO)=C(C)C1=O	D1 antagonist -41
Cn1c(=O)c2cc(C(=O)N3CCN(c4cccc(C(F)(F)F)c4)CC3)sc2c2ccccc21	none (no result: TRPV1 ag, TRPV1 PAM)
COc1ccc(-c2cc(C(C)=O)c(C)n2CCC(=O)Nc2ccc(C)cc2Cl)cc1	none (no result: TRPV1 ag, TRPV1 PAM)
CCCCN(CC)c1nc(-c2ccccc2F)nc2ccccc12	none (no result: TRPV1 ag, TRPV1 PAM)
Cc1noc(C)c1C(=O)Nc1nc(-c2ccccc2Cl)cs1	none
COc1ccc(CCC(=O)NCCS(=O)(=O)N2CCN(c3ccccc3OC)CC2)cc1	D1 antagonist -33

High-throughput results: PubChem BioAssay, National Center for Advancing Translational Sciences (NCATS)
